Source: PubChem BioAssay (EPA / NIEHS)
Records with an inconclusive call do not appear. Where a structure was tested more than once in an assay, its records may differ in their call. Active and inactive are the calls of the source. Rule for the calls: active = hit-call score of the fitted dose curve at least 0.9, where 1 is the maximum; inconclusive = response in the unintended direction; inactive = score below 0.9.

Assays:
[1] = ATG_XTT_Cytotoxicity: Cytotoxicity Assessment in the Attagene TRANS-FACTORIAL HepG2 Assay (AID 2283584)
Summary of the method: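 HepG2 cells transiently transfected with GAL4-UAS multiple reporter units, dosed 24 h; cytotoxicity read by XTT as loss of signal versus DMSO baseline.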

[2] = target: Cellular tumor antigen p53 (Homo sapiens) (UniProt P04637); experiment: TOX21_p53_BLA_p2_ratio: Tox21 HCT-116 p53 Agonism Beta-lactamase Assay, Ratio, Phase 2 (AID 2283592)
Sequence of Cellular tumor antigen p53 (Homo sapiens) (P04637 whole entry, looked up): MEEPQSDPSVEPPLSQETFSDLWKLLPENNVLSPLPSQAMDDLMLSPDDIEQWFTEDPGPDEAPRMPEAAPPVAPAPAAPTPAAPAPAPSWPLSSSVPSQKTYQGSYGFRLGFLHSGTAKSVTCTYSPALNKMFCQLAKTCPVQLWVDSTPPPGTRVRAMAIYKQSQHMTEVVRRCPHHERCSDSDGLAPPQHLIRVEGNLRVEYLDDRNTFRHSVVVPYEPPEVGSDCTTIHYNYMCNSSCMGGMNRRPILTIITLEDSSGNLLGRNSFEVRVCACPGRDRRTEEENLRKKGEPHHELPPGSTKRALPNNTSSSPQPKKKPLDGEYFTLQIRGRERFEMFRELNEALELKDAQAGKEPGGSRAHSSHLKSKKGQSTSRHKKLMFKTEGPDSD
Summary of the method: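 First, HCT116 reporter cells settle for 5 h at 37C. Next, DMSO compound solutions are pinned in (217-fold dilution) and left 16 h. Finally, CCF4-AM substrate is loaded 2 h at room temperature and the 460/530 nm ratio read.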

[3] = TOX21_p53_BLA_p3_viability: Viability Assessment in the Tox21 HCT-116 p53 Agonism Beta-lactamase Assay, Phase 3 (AID 2283593);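 note: cells exposed to compound for 16 h before reading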
Summary of the method: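 Cellular ATP was quantified by CellTiter-Glo luminescence, read after 30 min at room temperature. Beforehand, HCT116 cells (4000/well) received compound 5 h post-seeding, 217-fold diluted from DMSO, then incubated 16 h at 37C.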

[4] = TOX21_p53_BLA_p4_viability: Viability Assessment in the Tox21 HCT-116 p53 Agonism Beta-lactamase Assay, Phase 4 (AID 2283597);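 note: hits lower the luminescence signal meaning cytotoxicity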
Summary of the method: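 4000 HCT116 cells per well; 5 h attachment; compounds from DMSO, 217-fold dilution; 16 h at 37C. Then CCF4-AM, 2 h RT, followed by CellTiter-Glo, 30 min RT, luminescence. Decrease = cytotoxicity.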

[5] = target: Cellular tumor antigen p53 (Homo sapiens) (UniProt P04637); experiment: TOX21_p53_BLA_p5_ratio: Tox21 HCT-116 p53 Agonism Beta-lactamase Assay, Ratio, Phase 5 (AID 2283599)
Summary of the method: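 Beta-lactamase reporter ratio (blue 460 nm over green 530 nm, 405 nm excitation) after 2 h CCF4-AM loading, in HCT-116 cells exposed 16 h at 37 C to compounds pinned at 217-fold dilution. Increases relative to DMSO baseline scored.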

[6] = TOX21_p53_BLA_p5_viability: Viability Assessment in the Tox21 HCT-116 p53 Agonism Beta-lactamase Assay, Phase 5 (AID 2283600)
Summary of the method: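 Decreased CellTiter-Glo luminescence denotes lost viability. Exposure: 16 h at 37C, 5% CO2, with compounds from DMSO stocks diluted 217-fold in wells of 4000 cells.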

[7] = target: Cellular tumor antigen p53 (Homo sapiens) (UniProt P04637); experiment: TOX21_p53_BLA_p4_ratio: Tox21 HCT-116 p53 Agonism Beta-lactamase Assay, Ratio, Phase 4 (AID 2283601)
Summary of the method: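 Signal is the blue/green (460nm/530nm) ratio of cleaved versus uncleaved CCF4-AM substrate, read after 2 h substrate loading. Cells were HCT116 carrying the p53-responsive beta-lactamase reporter, dosed 16 h at 37C, 5% CO2; CellTiter-Glo measured in parallel.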

[8] = target: Cellular tumor antigen p53 (Homo sapiens) (UniProt P04637); experiment: TOX21_p53_BLA_p3_ratio: Tox21 HCT-116 p53 Agonism Beta-lactamase Assay, Ratio, Phase 3 (AID 2283596)
Summary of the method: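 Cells were seeded at 4000/well, rested 5 h at 37C, then dosed with DMSO compound solutions (217-fold dilution) for 16 h. CCF4-AM substrate was loaded for 2 h at room temperature, and the 460/530 nm emission ratio was fitted for gain of signal versus DMSO.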

SMILES	outcome [1]	outcome [2]	outcome [3]	outcome [4]	outcome [5]	outcome [6]	outcome [7]	outcome [8]	AC50 [7]	AC50 [8]
CCCCCCCCCCCCSC	inactive	inactive	inactive	inactive	inactive	inactive	inactive			
OC[C@H]1O[C@H](O[C@]2(CCl)O[C@H](CCl)[C@@H](O)[C@@H]2O)[C@H](O)[C@@H](O)[C@H]1Cl	inactive	inactive	inactive		inactive	inactive	inactive	inactive		
CCCc1ccccc1O	inactive	inactive	inactive		inactive	inactive	inactive	inactive		
C=C(C)C(=O)NCCCN(C)C	inactive	inactive	inactive		inactive	inactive		inactive		
C/C=C(\C)C(=O)OCc1ccccc1	inactive	inactive	inactive	inactive		inactive	inactive	inactive		
COc1ccc(Cl)cc1C	inactive	inactive			inactive			inactive		
C=CC[N+](C)(C)CC=C	inactive	inactive	inactive	inactive		inactive		inactive		
CCC(C)(O)CCC=C(C)C (stereo not given)	inactive	inactive		inactive	inactive	inactive	inactive	inactive		
CC(C)(C)c1n[nH]c(=S)n(N)c1=O	inactive	inactive		inactive	inactive			inactive		
C=COCCOCCOCCOC=C	inactive	inactive			inactive	inactive		inactive		
COc1ccc(NC(=O)CC(C)=O)cc1	inactive	inactive	inactive	inactive	inactive	inactive	inactive	inactive		
c1ccc2[nH]ccc2c1	inactive	inactive	inactive		inactive	inactive		inactive		
O=Cc1ccc(Cl)c([N+](=O)[O-])c1	inactive	inactive		inactive	inactive		inactive	inactive		
OCCCCCO	inactive	inactive			inactive	inactive		inactive		
Clc1ccc(Cl)c(Cl)c1Cl	inactive	inactive		inactive	inactive	inactive		inactive	0.436 nM (active)	
COC(=O)c1ccc(C)cc1	inactive	inactive	inactive	inactive		inactive	inactive	inactive	0.134 nM (active)	0.353 nM (active)
Cc1ncc([N+](=O)[O-])n1C	inactive	inactive	inactive	inactive		inactive		inactive		
CC(C)(N)CO	inactive	inactive		inactive	inactive	inactive	inactive	inactive		
COC(C(=O)O)c1ccccc1 (stereo not given)	inactive	inactive								
Cc1ccc2ccccc2n1	inactive	inactive			inactive	inactive	inactive	inactive		
CC1(C)C(=O)N(Br)C(=O)N1Cl	inactive	inactive	inactive		inactive					
CCCCCC(=O)OCCc1ccccc1	inactive	inactive	inactive	inactive		inactive		inactive		
CC(C)=CCCC(C)CC=O (stereo not given)	inactive	inactive			inactive			inactive		
CC(=O)OCCC(C)CC(C)(C)C (stereo not given)	inactive	inactive	inactive	inactive	inactive	inactive	inactive	inactive		
CCCCCCCCCCCCN(CCCCCCCCCCCC)CCCCCCCCCCCC	inactive	inactive		inactive				inactive		
O=C1O[C@@H]2[C@@H](O)[C@H](O)O[C@@H]2[C@H]1O	inactive			inactive	inactive	inactive	inactive	inactive		
COc1cc(C=O)ccc1OC(=O)C(C)C	inactive	inactive					inactive	inactive		
OCCN1CCNCC1	inactive			inactive	inactive	inactive	inactive	inactive		
